Screening data from PubChem.
HEK293 viab – GF-AFC viability counterscreen for inhibitors of alpha-synuclein gene (SNCA) expression; HEK-293-SNCA-luc viability, GF-AFC fluorescence, 24 h; Potency, µM (top dose mostly 57.1 µM), for the others: at the top dose activity change, negative = cytotoxicity, hits mostly cytotoxic; actives 0.12% (n = 150,000); AID 1671193, 2021;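 also: 0% = DMSO-treated cells and -100% = medium-only wells without cells; nearly all actives have a fitted effect of over 30% in size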
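HEK-293-SNCA-luc cells (1500/well) plated 24 h, then exposed 24 h to a dilution series; GF-AFC added 30 min at 37C, fluorescence 405/540 nm; normalised to medium-only and DMSO wells, Hill fit.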
Luciferase inh – Firefly luciferase inhibition profiling of diverse chemical library using quantitative high-throughput screening. Luciferin 4-monooxygenase (Photinus pyralis), P08659. purified P. pyralis luciferase, luminescence, biochemical. Potency, µM (series often up to 115 µM), hits mostly inhibitors. actives 2.5% (n = 76,000). AID 1347043, 2019; also: nearly all actives have a fitted effect of over 65% in size
Target sequence (P08659 whole entry, looked up): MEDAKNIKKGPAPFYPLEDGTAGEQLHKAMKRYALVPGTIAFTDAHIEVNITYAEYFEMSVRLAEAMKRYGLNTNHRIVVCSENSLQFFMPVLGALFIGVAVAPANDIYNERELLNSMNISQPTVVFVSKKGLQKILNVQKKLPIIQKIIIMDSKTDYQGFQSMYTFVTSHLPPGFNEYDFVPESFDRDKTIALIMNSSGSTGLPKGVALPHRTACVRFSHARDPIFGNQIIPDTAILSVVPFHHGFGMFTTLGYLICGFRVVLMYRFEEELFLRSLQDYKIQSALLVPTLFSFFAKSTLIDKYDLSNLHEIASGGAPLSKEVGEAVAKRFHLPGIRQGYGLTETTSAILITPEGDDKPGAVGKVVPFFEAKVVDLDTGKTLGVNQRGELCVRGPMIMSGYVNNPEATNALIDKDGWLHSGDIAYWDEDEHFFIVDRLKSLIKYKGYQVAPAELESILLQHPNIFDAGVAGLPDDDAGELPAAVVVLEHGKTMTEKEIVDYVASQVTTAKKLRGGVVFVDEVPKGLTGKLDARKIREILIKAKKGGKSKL
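Luminescence read by CCD imaging after purified firefly luciferase (10nM final) was added to substrate buffer holding 10uM D-luciferin and 10uM ATP, pH 7.5, pre-dosed with compound.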
NIH3T3 tox – Cytotoxic Profiling in NIH 3T3 Cell Line of Diverse Libraries Using Quantitative High-Throughput Screening; actives 4.3% (n = 94,000); Potency, µM (top dose mostly 96.7 µM), for the others: top-dose activity change, negative = cytotoxicity, most hits filed as inhibitors; NIH 3T3 viability, CellTiter-Glo ATP luminescence, 48-72 h; AID 1345082, 2018; also: nearly all actives have a fitted effect of over 55% in size
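Cells were seeded at 400 per well, treated with pin-transferred compound, and kept 48 or 72 hr at 37 °C before CellTiter-Glo addition and luminescence imaging of cellular ATP.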
HEK293 tox – Cytotoxic Profiling in HEK 293 Cell Line of Diverse Libraries Using Quantitative High-Throughput Screening; HEK 293 viability, ATP luminescence (CellTiter-Glo), 48-72 h; Potency, µM (highest dose often 115 µM), for the others: at the highest dose activity change, negative = cytotoxicity, actives largely listed as inhibitors; actives 6.6% (n = 94,000); AID 1345083, 2018; also: nearly all actives have a fitted effect of over 60% in size
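250 HEK 293 cells/well; compound by pintool; incubated 48 or 72 hr at 37 degree Celsius; CellTiter-Glo added, 10 min RT, luminescence imaged.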
NPR1 antag – Natriuretic polypeptide receptor (hNpr1) antagonism - Primary qHTS. actives 1.6% (n = 76,000). HEK293 hNpr1 GloSensor cGMP, ANP-stimulated luminescence. Potency, µM (series often up to 46.3 µM), for inactives: at the top dose activity change, negative = inhibition, hits mostly inhibitors. Atrial natriuretic peptide receptor 1 (Homo sapiens), P16066; calls by dose curve; also: nearly all actives have a fitted effect of over 60% in size
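Compound pre-incubated 30 min at room temperature on GloSensor-loaded HEK293 cells stably carrying hNpr1 and the pGS-40F cGMP biosensor. Stimulation uses hNppA at 0.1 nM final; luminescence is taken at baseline and 20 min post-agonist.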
SNCA expr inhib – Primary qHTS assay for inhibitors of alpha-synuclein gene (SNCA) expression; HEK-293 SNCA-luciferase knock-in, luminescence, 24 h; Potency, µM (top dose mostly 57.2 µM), for inactives: at the top dose activity change, negative = inhibition, actives largely listed as inhibitors; actives 0.17% (n = 140,000); AID 1671194, 2021;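 also: plate controls were DMSO cells for no effect and cell-free wells for full effect; nearly all actives have a fitted effect of over 45% in size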
* marks the source's active call; other numbers are inactive results; i = inactive; ? = inconclusive; . = no result shown; ! = not confirmed by another sample; [ ] = dose if it differs, or a comment. A selection: hits, their analogues and other compounds. The true share with any hit is near 7.4%. Unless noted, calls follow the shape of the dose curve; as a rule, active = well fitted curve in the direction sought with a large enough effect; inconclusive = small, poorly fitted or top-dose-only effect, or another doubt; inactive = no such curve, though single readings can be large; an effect the other way counts as inactive or inconclusive. Unless noted, % is scaled to controls: 0 for no effect and ±100 for the full control effect; potency is read from the fitted curve at half-maximal effect.

SMILES	HEK293 viab	Luciferase inh	NIH3T3 tox	HEK293 tox	NPR1 antag	SNCA expr inhib
O=C(NCCCN1CCCCC1)c1ccc2c(c1)sc1nc(-c3ccc(F)cc3)cn12	?	.	.	.	.	-51%
Fc1ccccc1-c1noc(-c2nc(Cc3ccccc3)no2)n1	10%	20µM*	0%	0%	4%	62%
C[S+](=O)([O-])c1cccc(-c2nnc3ccc(C(=O)NCCCc4ccccc4)cn23)c1	-2%	.	-24%	-14%	.	9%
O=C(NCc1cccs1)C1CCN(c2ccnc3ccnn23)CC1	-8%[87.6 µM]	.	?	?	.	-26%[87.6 µM]
CNC(=O)c1cc(C2CC2)nc2onc(C3CCN(C(=O)C4CCCC4)CC3)c12	.	.	-17%	3%	.	.
CCOc1cc(C(=O)N2CCC(Cc3nc(-c4ccccc4)no3)CC2)cc(OCC)c1OCC	-11%	i	?	?	4%	-7%
Cc1ccc(NC(=O)C2CCN(C(=O)c3ncn4c3COC(c3ccc(F)cc3)C4)CC2)c(Cl)c1 (stereo unspecified)	-11%	25µM*	0%	0%	-24%	30%
COC(=O)[C@@H]1Cc2ncn(Cc3ccc(Cl)cc3)c2CN1CCCc1ccccc1	?	i	-95%[138 µM]	25µM*	?	?
O=C(N[C@H]1[C@H](O)[C@H](O)C[C@@H]1c1ccc(C(F)(F)F)nc1)c1ccc2c(c1)OCCO2	-23%[87.6 µM]	i	-22%[174 µM]	-8%[172 µM]	-2%[70.6 µM]	0%[87.6 µM]
O=C(NC1CC1)c1ccc2oc(-c3ccncc3)nc2c1	6%[87.6 µM]	.	?	?	.	71%[87.6 µM]
CCc1cn[nH]c1C1CCCN(C(=O)c2oc3cc(C)ccc3c2C)C1 (stereo unspecified)	2%	i	45µM*	?	-3%	7%
O=C(c1ccc(Cl)cc1)N1CCC(n2cc(-c3nc(-c4ccccc4)no3)nn2)C1 (stereo unspecified)	?	?	-55%	22µM*	?	-16%
COc1ccc(C(=O)N2CCOCC3(CN(Cc4cc(F)ccc4F)C3)C2)cc1OC	-13%[87.6 µM]	i	?	112µM*	9%[70.6 µM]	-19%[87.6 µM]
COc1cc2c(cc1OC)C1CC(=O)C(CC(C)C)CN1CC2 (stereo unspecified)	3%	.	.	.	.	15%
Cc1nn(-c2ccc(C(C)C)cc2)c(C)c1[C@@H]1C=C[C@@H](NC(=O)NC2CCCCC2)C1	-30%[87.6 µM]	7.9µM*	?	?	?	-9%[87.6 µM]
COc1cccc(-c2nnnn2[C@H]2CO[C@H]3[C@@H]2OC[C@@H]3NC(=O)c2ccccc2C(=O)O)c1	1%	i	-7%	-1%	4%	17%
O=C(c1ccccc1)N1CCc2nc(C3CC3)nc(-c3ccc(Cl)cc3)c2C1	?	.	-34%	?	.	-4%
Fc1ccc(-c2ccc3ncc(Nc4ccccn4)n3n2)cc1	4%[87.6 µM]	i	?	89µM*	-13%[70.6 µM]	30%[87.6 µM]
COc1ccc(CN2CC(c3nc(Cc4cccnc4)no3)C2)c(OC)c1	?	i	16µM*	?	?	?
Cc1ccc(-c2ncc(C(=O)NCCN(C)C3CCCCC3)c(-c3ccncc3)n2)cc1	-20%	i	25µM*	20µM*	1%	-14%
CCOCC1(C)COc2ccc(C(=O)Nc3cccc(OC)c3)cc2N1 (stereo unspecified)	-12%[87.6 µM]	20µM*	-30%[138 µM]	?	-4%[70.6 µM]	14%[87.6 µM]
Cc1nn(-c2ccccc2)c2c1C(C)N(C1CCN(C(=O)Cc3ccc(F)cc3)CC1)C2=O (stereo unspecified)	.	.	?	50µM*	.	.
COc1cccc(Nc2cc3c(cn2)NCCN(Cc2ccccc2)C3)c1	-10%[87.6 µM]	i	?	89µM*	-21%[70.6 µM]	-4%[87.6 µM]
CN1c2cc(C(=O)Nc3ccc4c(c3)CCC4)ccc2C(=O)N2CCCCC21 (stereo unspecified)	-9%[12.5 µM]	28µM*	?	?	-7%	64%
CNC(=O)c1nc2sccn2c1-c1ccc(C(F)(F)F)cc1	16%[87.6 µM]	.	?	?	.	7%[87.6 µM]
SMILES	HEK293 viab	Luciferase inh	NIH3T3 tox	HEK293 tox	NPR1 antag	SNCA expr inhib
O=C(COc1ccc(F)cc1)Nc1cnc(-c2ccccc2)nc1	?	i	-1%	16%	-1%	17%
OCC1CN(c2ncccn2)CC12CCN(Cc1ccsc1)CC2 (stereo unspecified)	7%	i	1%	-10%	2%	10%
CN(C(=O)c1ccc(C(F)(F)F)cc1)C1CCCc2ccccc21 (stereo unspecified)	20%[87.6 µM]	?	50µM*	?	-2%[70.6 µM]	81%[87.6 µM]
CC(C)C[C@@H]1N[C@H](C(=O)NCc2ccco2)Cc2c[nH]c3cccc1c23	?	i	100µM*	35µM*	4%[70.6 µM]	?
CC(C)c1nc2c(c(-c3ccc(O)cc3)n1)CN(Cc1ccsc1)CC2	-3%	i	?	?	-13%	-30%
CC1CCN(CC2CCCCCN2C(=O)Nc2ccc3c(c2)OCCO3)CC1 (stereo unspecified)	-12%	16µM*	-14%	?	-13%	41%
COC1CCN(CC2CCCCCN2C(=O)Nc2ccc3c(c2)OCCO3)CC1 (stereo unspecified)	-19%	18µM*	-3%	2%	0%	41%
O=C(NC1CC(c2cc(N3CCC(O)C3)ncn2)C1)c1ccoc1 (stereo unspecified)	-3%	i	-6%	4%	13%	8%
CCN1CCN(C(=O)c2cc(-c3cc(Cl)cc(Cl)c3)c3nncn3n2)CC1	-8%	.	?	-7%	.	11%
CN1CCC(NC(=O)C(C)(C)Oc2nn(Cc3cccc(Cl)c3)c3ccccc23)CC1	?	i	32µM*	40µM*	-26%[70.6 µM]	?
C=C[C@@]1(C)C=C2C(=O)C(O)=C3[C@](C)(C(=O)O)CC[C@@H]4C[C@]34[C@]2(O)C(=O)C1	18µM*	.	.	.	.	.
